Reference: PubChem BioAssay
A number with no mark means an inactive call.

Assay: MM1S myeloma cell viability, profiling panel, resazurin fluorescence, basal, 24 h, PK04 Diversity Set (AID 1174);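 note: MM1S multiple myeloma cell line; test concentration not given here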
Details: higher = more signal, called active from +8 up or from −8 down

Structure (SMILES)	z-score
COCC(=C=CC[C@@H](O)c1cccc(OCCO)c1)C[C@@H](O)c1ccccn1	0.423
C[C@@]1([C@@H](NC(=O)c2ccc(-c3ccccc3)cc2)c2ccc(Cl)cc2)C[C@H]1C1CCCCC1	-2.24
CCc1cccc(NC(=O)O[C@H]2[C@H](OC(=O)Nc3ccccc3-c3ccccc3)[C@@H](OC(=O)Nc3ccccc3-c3ccccc3)[C@@H](OC)O[C@@H]2CO)c1	-4.83
C=C[C@H](CO[Si](CC)(CC)CC)N(Cc1ccc(OC(C)=O)c(OC)c1)S(=O)(=O)c1ccc(Br)cc1	-0.649
C[C@H]1NC(=O)[C@@]23C(=O)N[C@@H](Cc4ccccc4)C2[C@H](C)[C@@]2(C)O[C@H]2C3/C=C/C/C=C\CNC(=O)[C@@H]2CCCN2C1=O (stereo not given in full)	0.607
CCS[C@H]1[C@@H](C(=O)O)[C@H](c2ccc(C)cc2)N(S(=O)(=O)c2ccc(C)cc2)[C@@H]1CC	-0.751
COCCOC(=O)N1C(=O)[C@@]2(c3ccccc31)[C@H](C(=O)N1CCc3cc(OC)c(OC)cc3C1)[C@H]1C(=O)O[C@H](c3ccccc3)[C@H](c3ccccc3)N1[C@@H]2c1ccc(OCCO)cc1	-0.13
[N-]=[N+]=Nc1ccccc1[C@H]1OC(c2ccc(OCCCO)cc2)=N[C@@]1(CCS(=O)(=O)c1ccccc1)C(=O)NCC(O)CO (stereo not given in full)	-0.0646
[N-]=[N+]=NCc1ccccc1[C@@H]1OC(c2ccc(OCCCO)cc2)=N[C@]1(Cc1ccccc1)C(N)=O	-0.422
C=C(CCCC)C(=O)CC[C@@H](OC(=O)c1ccccc1-c1ccccc1C(=O)O)c1ccc(OCCO)cc1	-0.276
O=C(CS)NCCCCCCNC(=O)[C@@H]1C[C@@H]2C(=O)N[C@@H](Cc3ccccc3)C(=O)N2[C@@H]1c1cccc(OCCO)c1	-0.137
CC(C)C(O)C1C=CC2C(=O)N(c3ccccc3)C(=O)C2N1Nc1ccc([N+](=O)[O-])cc1 (stereo not given)	-0.413
CC(C)N1C(=O)[C@@]2(Cc3ccccc31)c1ccccc1C(=O)N(Cc1ccccc1Cl)[C@H]2c1ccc(CO)cc1	0.845
C=CCC(OC(C)=O)[C@@H]1[C@@H](N(Cc2cc3ccccc3o2)C(=O)c2cccc3ccccc23)c2cc(OCCCO)ccc2N1C(=O)c1ccc(-c2ccccc2)cc1 (stereo not given in full)	0.353
C=CCC(OC(C)=O)[C@@H]1[C@@H](N(Cc2ccc(-c3ccccc3)cc2)C(=O)Cc2ccc(OC)cc2)c2cc(OCCCO)ccc2N1C(=O)Cc1ccc2ccccc2c1 (stereo not given in full)	-0.541
Cc1ccc(S[C@]2(C(=O)O)CC(=O)N(C(C)C)[C@@H]2c2ccc(CO)cc2I)cc1	-1.66
O=C1O[C@@H](c2ccccc2)[C@@H](c2ccccc2)N2[C@@H](c3ccccc3OCCO)[C@]3(C(=O)Nc4ccc(C#CC5=CCCCC5)cc43)[C@@H](C(=O)N3CCCCCCC3)[C@H]12	-6.31
O=C1OCCC/C=C\[C@H]2OC34C=CCN(Cc5ccccc5)C(=O)[C@H]3N(CCCO)C(=O)[C@@H]4C12 (stereo not given in full)	0.794

Structure (SMILES)	z-score
COC(=O)[C@@]1(Cc2ccc(OC)cc2)[C@H]2c3cc(C(=O)N(C)C)n(Cc4ccc(S(C)(=O)=O)cc4)c3C[C@H]2CN1C(=O)c1ccccc1	-0.19
CC(C)C[C@@H]1NC(=O)[C@H](C(C)C)NC(=O)[C@@]23C(=O)N[C@@H](Cc4ccccc4)C2[C@H](C)[C@@]2(C)O[C@H]2C3/C=C/CC/C=C/CNC1=O (stereo not given in full)	-0.0691
COCCOC(=O)N1C(=O)[C@@]2(c3ccccc31)[C@H](c1ccc(O)cc1)N1[C@H](c3ccccc3)[C@H](c3ccccc3)OC(=O)[C@H]1[C@@H]2C(=O)Nc1nc2ccccc2s1	-1.1
CC(C)OC(=O)C=C1C[C@@H](c2ccccn2)O[C@@H](c2ccccn2)O1	-0.377
COC(=O)[C@@]1(Cc2ccc(F)cc2)[C@H]2c3cc(C(=O)N(C)C)n(Cc4ccc(Cl)c(C(F)(F)F)c4)c3C[C@H]2CN1C(=O)c1ccccc1	-2.72
CC(C)(C)OC(=O)CC[C@]1(C(=O)N2CCOCC2)N=C(c2ccc(OCCCO)cc2)O[C@H]1c1ccccc1N=[N+]=[N-]	-0.095
C=C(C(=O)CC[C@@H](OC(=O)c1cccnc1)c1ccccc1OCCO)C(C)C	-0.444
NCCCCCCNC(=O)[C@@H]1C[C@@H]2C(=O)NCC(=O)N2[C@@H]1c1ccc(O)cc1	1.02
CCCCCCc1nc(-c2cc(C)c(OC)c(C)c2)cc2c1[Si](C(C)C)(C(C)C)OC2	0.401
C=CCOC(=O)[C@@H]1[C@H]2C(=O)O[C@H](c3ccccc3)[C@H](c3ccccc3)N2[C@H](c2ccc(OCCOC(=O)[C@H]3C[C@H]4C(=O)N5CCC[C@H]5C(=O)N4[C@H]3c3ccc(O)cc3)cc2)[C@@]12C(=O)Nc1ccc(I)cc12	0.119
O=C(N1CCCCC1)[C@]1(Cc2ccccc2)N=C(c2ccc(OCCCO)cc2)O[C@@H]1c1ccccc1	-2.94
CCOC(=O)[C@H]1C/C=C/C[C@H](C(=O)OCC)C(=O)O[C@H]2[C@@H](OC)O[C@H](CO)[C@@H](OC(=O)c3c(OC)cccc3OC)[C@@H]2OC1=O	-3.73
C=C(CCCC)/C(=C/C[C@H](OC(=O)c1ccncc1)c1ccccc1OCCO)c1cnc2ccccc2c1	-1.07
CCN(CC)c1ccc(N2CC=CC34O[C@@H]5C=CCCOC(=O)C5[C@H]3C(=O)N(CCCCCCO)[C@@H]4C2=O)cc1 (stereo not given in full)	1.55
COC(=O)[C@@]1(Cc2ccc(OC)cc2)[C@H]2c3cc(C(=O)N4CCCC4)n(CCN4CNCC4=O)c3C[C@H]2CN1C(=O)c1ccccc1	-0.359
CCC(CC)C(O)C1C=CC2C(=O)NC(=O)C2N1Nc1ccccn1 (stereo not given)	-1.76
O=C(CS)NCCCCCCNC(=O)[C@@H]1C[C@@H]2C(=O)NCC(=O)N2[C@@H]1c1cccc(OCCO)c1	-0.217
